Drawing on publication PMC5515408, “Sequence-specific DNA binding by MYC/MAX to low-affinity non-E-box motifs”, this text covers binding signal for 74 sequences.

The full ranking holds about 4,500 sequences; the median of “log2 normalized fluorescence” is about -0.34, and the highest 2% start at about 3.3. The entries come from a sample that favours the highest values as a whole.

Chain of MAX:MAX (p21) (P61244 other isoform, or with tags, fused parts or gaps): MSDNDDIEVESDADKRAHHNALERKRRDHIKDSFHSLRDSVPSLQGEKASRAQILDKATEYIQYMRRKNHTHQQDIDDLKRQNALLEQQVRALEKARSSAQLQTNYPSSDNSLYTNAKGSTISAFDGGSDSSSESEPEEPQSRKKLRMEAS

This test concerns the target MAX:MAX (p21) (human, UniProt P61244-2 1-151). The experiment in a line: protein-binding microarray (anti-MAX antibody); PBM: 15 mM Tris-HCl pH 7.5, 100 mM KCl, 0.075% NP40, 7.5 mM beta-mercaptoethanol, 375 ng/ul BSA, 8 ng/ul poly(dA-dT):(dA-dT), 550 ng complex, 60 min, room tempe; high values mean tight binding. As to conditions: protein: recombinant; tags: 6xHis; chain copies: 2; label: 3' end of printed strand (linker) attached to glass slide; dsDNA, one strand shown. An outline of the steps: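 Binding, given as log2 normalized fluorescence, was measured on a custom Agilent glass array. The array bore ~5000 unique 12-nt sequences spotted in triplicate and converted to double strands by primer extension. It was incubated with 550 ng of human His-tagged MYC:MAX or MAX:MAX dimers from E. coli for 60 min at room temperature in Tris-KCl buffer, pH 7.5, with NP40, BSA and poly(dA-dT) competitor, and bound protein was detected with anti-MAX and secondary antibodies and scanned at 543 nm.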
As for “CCGGCTGACAGACCGTATTAATAGCTAAGATTACTATATCGACG”, the binding signal is 0.179 log2 normalized fluorescence.
The same measure for “CCGGCTGACGCCTAGTATTAATAGCTAAGATTACTATATCGACG”: -0.368 log2 normalized fluorescence; for “CCGGCTGATTCAAGGTATTAATAGCTAAGATTACTATATCGACG”: -0.736 log2 normalized fluorescence.
The same measure for “CCGGCTGATCACGTGTATTAATAGCTAAGATTACTATATCGACG”: 3.48 log2 normalized fluorescence.
Turning to “CCGGCTGAATAAGCGTATTAATAGCTAAGATTACTATATCGACG”, the binding signal was -0.651 log2 normalized fluorescence.
In the case of “CCGGCGCACACGTGGTATTAATAGCTAAGATTACTATATCGACG”, the binding signal was 3.29 log2 normalized fluorescence.
For “CCGGCGTCCACGTGGTATTAATAGCTAAGATTACTATATCGACG”, the binding signal is 3.64 log2 normalized fluorescence.
The same measure for “CCGGCAGCCACGTGGTATTAATAGCTAAGATTACTATATCGACG”: 3.13 log2 normalized fluorescence; for “CCGGCTGCCACGCGGAATTAATAGCTAAGATTACTATATCGACG”: 3.15 log2 normalized fluorescence.
The same measure for “CCGGCTGACACGTGGGTTTAATAGCTAAGATTACTATATCGACG”: 3.39 log2 normalized fluorescence; for “CCGGCTGAAGCCCGGTATTAATAGCTAAGATTACTATATCGACG”: -0.644 log2 normalized fluorescence.
The same measure for “CCGGCGGACACGAGGTATTAATAGCTAAGATTACTATATCGACG”: 3.32 log2 normalized fluorescence; for “CCGGCTGATGGTAGGTATTAATAGCTAAGATTACTATATCGACG”: 0.124 log2 normalized fluorescence.
Regarding “CCGGCTAACACGTGGAATTAATAGCTAAGATTACTATATCGACG”, the binding signal is 3.35 log2 normalized fluorescence.
The same measure for “CCGGCTGAAGGCACGTATTAATAGCTAAGATTACTATATCGACG”: 0.169 log2 normalized fluorescence; for “CCGGCTGAGTTACGGTATTAATAGCTAAGATTACTATATCGACG”: -0.516 log2 normalized fluorescence; for “CCGGCTGACACGTGTTCTTAATAGCTAAGATTACTATATCGACG”: 3.35 log2 normalized fluorescence.
Regarding “CCGGCTGACACGTGTTATTAATAGCTAAGATTACTATATCGACG”, the binding signal is 3.29 log2 normalized fluorescence.
On to “CCGGCTGACACGTTGTTTTAATAGCTAAGATTACTATATCGACG”, for which the binding signal was 3.22 log2 normalized fluorescence.
The same measure for “CCGGCTGACACGTGCACTTAATAGCTAAGATTACTATATCGACG”: 3.13 log2 normalized fluorescence; for “CCGGCTTGCACTTGGTATTAATAGCTAAGATTACTATATCGACG”: 0.423 log2 normalized fluorescence; for “CCGGCTTACACGTGTTATTAATAGCTAAGATTACTATATCGACG”: 3.4 log2 normalized fluorescence.
The same measure for “CCGGCTGAGGGTTCGTATTAATAGCTAAGATTACTATATCGACG”: -0.732 log2 normalized fluorescence; for “CCGGCTCCCACCTGGTATTAATAGCTAAGATTACTATATCGACG”: 2.61 log2 normalized fluorescence; for “CCGGCTGATCATATGTATTAATAGCTAAGATTACTATATCGACG”: 1.98 log2 normalized fluorescence.
The same measure for “CCGGCCTACACGTGGTGTTAATAGCTAAGATTACTATATCGACG”: 3.19 log2 normalized fluorescence.
As for “CCGGCTTACACATGGTATTAATAGCTAAGATTACTATATCGACG”, the binding signal was 3.16 log2 normalized fluorescence.
The same measure for “CCGGCCGACACGTGTTATTAATAGCTAAGATTACTATATCGACG”: 3.4 log2 normalized fluorescence.
The same measure for “CCGGCGGACACGCGGTATTAATAGCTAAGATTACTATATCGACG”: 3.26 log2 normalized fluorescence; for “CCGGCGCTCACGTGGTATTAATAGCTAAGATTACTATATCGACG”: 3.34 log2 normalized fluorescence.
The same measure for “CCGGCTCACACGTGGGCTTAATAGCTAAGATTACTATATCGACG”: 3.27 log2 normalized fluorescence; for “CCGGCTGACACGTGTAATTAATAGCTAAGATTACTATATCGACG”: 3.24 log2 normalized fluorescence; for “CCGGCTGACTCGCTGTATTAATAGCTAAGATTACTATATCGACG”: 0.114 log2 normalized fluorescence.
Turning to “CCGGCTGACACGTGGGATTAATAGCTAAGATTACTATATCGACG”, the binding signal is 3.16 log2 normalized fluorescence.
The same measure for “CCGGCTGACACGTGCTGTTAATAGCTAAGATTACTATATCGACG”: 3 log2 normalized fluorescence.
The same measure for “CCGGCTGACAATGGGTATTAATAGCTAAGATTACTATATCGACG”: 0.0164 log2 normalized fluorescence; for “CCGGCTGAGGGAGCGTATTAATAGCTAAGATTACTATATCGACG”: -0.434 log2 normalized fluorescence.
The same measure for “CCGGCTTAATCGTGGTATTAATAGCTAAGATTACTATATCGACG”: 1.43 log2 normalized fluorescence.
Consider “CCGGCTGGCACGAGGTTTTAATAGCTAAGATTACTATATCGACG”, for which the binding signal was 3.28 log2 normalized fluorescence.
Regarding “CCGGCTGACGCGTGGTTTTAATAGCTAAGATTACTATATCGACG”, the binding signal was 3.21 log2 normalized fluorescence.
The same measure for “CCGGCTGATATTGCGTATTAATAGCTAAGATTACTATATCGACG”: -0.611 log2 normalized fluorescence; for “CCGGCTCCCACGTGGTATTAATAGCTAAGATTACTATATCGACG”: 3.4 log2 normalized fluorescence.
The same measure for “CCGGCTGGCACGTGCTATTAATAGCTAAGATTACTATATCGACG”: 3.25 log2 normalized fluorescence; for “CCGGCTGACGGCCCGTATTAATAGCTAAGATTACTATATCGACG”: -0.704 log2 normalized fluorescence; for “CCGGCCGACACGTGCTATTAATAGCTAAGATTACTATATCGACG”: 3.18 log2 normalized fluorescence.
For the sequence “CCGGCTGATAGGAGGTATTAATAGCTAAGATTACTATATCGACG”, the binding signal is -0.743 log2 normalized fluorescence.
Take “CCGGCTGACACGTGCTATTAATAGCTAAGATTACTATATCGACG”: the binding signal is 3.17 log2 normalized fluorescence.
As to “CCGGCTGACTCCGCGTATTAATAGCTAAGATTACTATATCGACG”, the binding signal is -0.516 log2 normalized fluorescence.
The same measure for “CCGGCTGAATGGGCGTATTAATAGCTAAGATTACTATATCGACG”: 0.274 log2 normalized fluorescence; for “CCGGCTGAGGAACCGTATTAATAGCTAAGATTACTATATCGACG”: -0.709 log2 normalized fluorescence.
The same measure for “CCGGCTCCGACGTGGTATTAATAGCTAAGATTACTATATCGACG”: 2.2 log2 normalized fluorescence.
The same measure for “CCGGCTGAACAATCGTATTAATAGCTAAGATTACTATATCGACG”: -0.744 log2 normalized fluorescence; for “CCGGCTTAGACGTGGTATTAATAGCTAAGATTACTATATCGACG”: 1.04 log2 normalized fluorescence; for “CCGGCTAACACGTGGTATTAATAGCTAAGATTACTATATCGACG”: 3.45 log2 normalized fluorescence.
For “CCGGCTGCCACGTGGTGTTAATAGCTAAGATTACTATATCGACG”, the binding signal was 3.07 log2 normalized fluorescence.
The same measure for “CCGGCTGACACGTGTTTTTAATAGCTAAGATTACTATATCGACG”: 3.34 log2 normalized fluorescence; for “CCGGCTAACACGTAGTATTAATAGCTAAGATTACTATATCGACG”: 1.92 log2 normalized fluorescence.
The same measure for “CCGGCTGACACGAGGTATTAATAGCTAAGATTACTATATCGACG”: 3.08 log2 normalized fluorescence; for “CCGGCTGACACGTGTCGTTAATAGCTAAGATTACTATATCGACG”: 3.18 log2 normalized fluorescence.
The same measure for “CCGGCTGAGTCACTGTATTAATAGCTAAGATTACTATATCGACG”: -0.498 log2 normalized fluorescence; for “CCGGCTGACAACACGTATTAATAGCTAAGATTACTATATCGACG”: 0.856 log2 normalized fluorescence.
Consider “CCGGCCGACACGTGGGCTTAATAGCTAAGATTACTATATCGACG”, for which the binding signal was 3.29 log2 normalized fluorescence.
The same measure for “CCGGCTGACGGACGGTATTAATAGCTAAGATTACTATATCGACG”: -0.374 log2 normalized fluorescence; for “CCGGCTGACCGGTAGTATTAATAGCTAAGATTACTATATCGACG”: -0.573 log2 normalized fluorescence; for “CCGGCTGACACGTGGCCTTAATAGCTAAGATTACTATATCGACG”: 3.37 log2 normalized fluorescence.
The same measure for “CCGGCGGGCACGTGGTATTAATAGCTAAGATTACTATATCGACG”: 3.35 log2 normalized fluorescence.
As for “CCGGCTGACTGTACGTATTAATAGCTAAGATTACTATATCGACG”, the binding signal is -0.112 log2 normalized fluorescence.
The same measure for “CCGGCTGACACGTGCCATTAATAGCTAAGATTACTATATCGACG”: 3 log2 normalized fluorescence.
The same measure for “CCGGCTGAGAGCCTGTATTAATAGCTAAGATTACTATATCGACG”: -0.287 log2 normalized fluorescence; for “CCGGCTGACACGTGAAGTTAATAGCTAAGATTACTATATCGACG”: 3.15 log2 normalized fluorescence; for “CCGGCCGACACGTGGTATTAATAGCTAAGATTACTATATCGACG”: 3.12 log2 normalized fluorescence.
“CCGGCTGACACGGCTTATTAATAGCTAAGATTACTATATCGACG”: the binding signal is 0.66 log2 normalized fluorescence.
The same measure for “CCGGCTGAGCATTTGTATTAATAGCTAAGATTACTATATCGACG”: -0.22 log2 normalized fluorescence; for “CCGGCTGACACTTGGTTTTAATAGCTAAGATTACTATATCGACG”: 0.395 log2 normalized fluorescence.
